Peg3 prom inh: Peg3 promoter-driven luciferase inhibitors, primary screen, cell-based, HeLa, luciferase luminescence; 1.7% of 360,000 active; inhibition, % at 20 µM; HeLa PEG-Prom luciferase reporter, overnight;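 active = inhibition of at least 50% at 20 µM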
KKLEB tox: cytotoxicity in KKLEB CF airway cells, primary screen, cytotoxicity control for CF NF-kB inhibitor project, cell-based, uHTS, fluorescence assay plates; KKLEB CF airway cells viability, ATPlite luminescence, overnight; hits give low values; cells stimulated with P. aeruginosa culture filtrate; activity change (cytotoxicity), % at 5 µM; 0.36% of 360,000 active;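 active = corrected activity change at or below -50% at 5 µM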
TROY NFkB inh: inhibitors of TROY-driven NF-kB signaling, primary screen, Q293 LMP1-TROYcd cells, NF-kB luciferase, uHTS | inhibition, % at 10 µM | 0.98% of 360,000 active | Q293 LMP1-TROYcd NF-kB luciferase reporter, 4 h;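 active = compounds whose plate-normalised and pattern-corrected inhibition of the luciferase reporter signal at the single screening dose is 50% or more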
TWEAK-Fn14 inh: inhibitors of TWEAK-Fn14 signaling, primary screen, luciferase reporter cells, uHTS. TWEAK-stimulated Fn14 reporter cells, luciferase luminescence, 8 h. AID 1159606, 2016. inhibition, % at 10 µM. 2% of 360,000 active; in the data active = inhibition above about 50%
CF NFkB inh: inhibitors of PAF-induced NF-kB signaling, primary screen, cell-based, GFP fluorescence, uHTS; KKLEB NF-kB-GFP reporter, GFP fluorescence overnight; inhibition, % at 5 µM; 0.86% of 360,000 active;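 active = at least 50% inhibition at 5 µM, scaled per plate between neutral and stimulator controls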;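 also: PAF is a Pseudomonas aeruginosa culture filtrate used as stimulus; plate controls were PAF-stimulated DMSO wells for no effect and unstimulated DMSO wells for full effect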
HIF-2a inh: HIF-2a reporter inhibitors, primary screen, luminescence, 786-0 RCC cells; inhibition, % at 18.8 µM; 786-0 RCC cells HIF-2a reporter, luciferase luminescence, overnight; 0.72% of 360,000 active;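 active = inhibition of the luminescence signal of 40% or more relative to plate controls, in a single-dose primary screen at 18.75 µM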
CF NFkB inh conf: inhibitors of PAF-induced NF-kB signaling, retest, confirmation, cell-based, GFP fluorescence, single concentration; shares compounds with CF NFkB inh; inhibition, % at 5 µM; AID 602472, 2012; KKLEB CF airway cells, overnight; 64% of 1,300 active; in the data active = inhibition above about 40%;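 also: stimulus PAF is a Pseudomonas aeruginosa filtrate and not platelet activating factor; plate controls were DMSO wells with stimulus for no effect and unstimulated DMSO wells for full effect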
Mdm2-MdmX confirm: retested Mdm2-MdmX interaction blockers, confirmation, cell-based, luminescence, single concentration, set 2; SaOS-2 split-luciferase Mdm2/MdmX complementation; 99% of 740 active; inhibition, % at 8 µM; shares compounds with HIF-2a inh; AID 504601, 2011;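 active = mean inhibition of the luminescence signal across two replicates at or above 26 percent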
Target sequence (O15151 whole entry, looked up): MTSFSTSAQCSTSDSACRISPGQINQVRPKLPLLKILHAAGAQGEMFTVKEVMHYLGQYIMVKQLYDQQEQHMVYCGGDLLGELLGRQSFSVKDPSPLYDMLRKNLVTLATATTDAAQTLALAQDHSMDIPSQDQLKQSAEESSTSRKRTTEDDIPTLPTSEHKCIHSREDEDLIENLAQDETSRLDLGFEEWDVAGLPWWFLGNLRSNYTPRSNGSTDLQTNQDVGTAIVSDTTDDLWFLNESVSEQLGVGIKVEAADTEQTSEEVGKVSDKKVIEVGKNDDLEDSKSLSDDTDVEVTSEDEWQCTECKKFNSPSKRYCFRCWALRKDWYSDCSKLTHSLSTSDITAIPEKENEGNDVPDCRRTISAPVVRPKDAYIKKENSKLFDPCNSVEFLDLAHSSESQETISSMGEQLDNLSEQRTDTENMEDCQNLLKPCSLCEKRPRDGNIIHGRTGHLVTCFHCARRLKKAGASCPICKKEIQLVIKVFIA
Target sequence (Q00987 whole entry, looked up): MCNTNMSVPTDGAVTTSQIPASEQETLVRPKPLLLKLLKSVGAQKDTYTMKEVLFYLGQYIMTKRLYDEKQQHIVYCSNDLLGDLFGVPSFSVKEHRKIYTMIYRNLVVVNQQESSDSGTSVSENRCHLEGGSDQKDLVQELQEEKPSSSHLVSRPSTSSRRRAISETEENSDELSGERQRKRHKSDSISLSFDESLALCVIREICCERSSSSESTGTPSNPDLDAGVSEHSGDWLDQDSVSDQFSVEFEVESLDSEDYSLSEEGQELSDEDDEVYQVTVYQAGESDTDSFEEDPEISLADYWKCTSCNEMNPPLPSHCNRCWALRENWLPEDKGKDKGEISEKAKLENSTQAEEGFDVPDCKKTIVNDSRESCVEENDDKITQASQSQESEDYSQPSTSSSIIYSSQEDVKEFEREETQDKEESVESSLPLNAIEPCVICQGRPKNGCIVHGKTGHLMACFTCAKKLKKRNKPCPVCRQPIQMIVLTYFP
HIF-2a conf: HIF-2a reporter inhibitor retest, confirmation, luminescence, 786-0 RCC cells. AID 651580, 2012. inhibition, % at 18.8 µM. 56% of 1,800 active. shares compounds with HIF-2a inh. HIF-2a luciferase reporter luminescence, overnight;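 active = mean inhibition across four replicates of at least 40 percent at the single tested concentration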
HIF-1a counter: HIF-1a luciferase reporter signal reduction – MiaPaCa-2 cells, single concentration, counter-screen for HIF-2a inhibitor project, confirmation; inhibition, % at 18.8 µM; 72% of 1,800 active; shares compounds with HIF-2a inh; MiaPaCa-2 HIF-1a luciferase reporter, desferoxamine, overnight;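 active = mean inhibition of the reporter signal across four replicates at the single tested dose of 50% or more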
An asterisk follows results filed as active; . = no result shown; ! = a repeat was not active. Sampled rows, rich in hits. Any-hit rate of the full collection: about 4%.

SMILES	Peg3 prom inh	KKLEB tox	TROY NFkB inh	TWEAK-Fn14 inh	CF NFkB inh	HIF-2a inh	CF NFkB inh conf	HIF-2a conf	HIF-1a counter	others
CN(/N=C/c1cccc(Br)c1)C1=NS(=O)(=O)c2ccccc21	-1.0	2.3	13.6	-2.4	-32.0	-86.5	.	.	.
Cn1nnnc1Sc1ncnc2scc(-c3ccc(C#N)cc3)c12	102.9*	-48.0	46.3	82.8*	77.1*	90.5*	2.9	94.3*	107.2*	Mdm2-MdmX confirm=103.0*
COc1ccc(CN(CC(O)COCc2ccccc2)S(=O)(=O)c2ccccc2Br)cc1 (configuration not stated)	10.3	1.0	6.0	-8.0	8.2	9.8	.	.	.
O=C(NCCN1CCN(c2ccccc2)CC1)c1cccc(Br)c1	4.0	-14.3	20.9	12.7	52.3*	3.9	52.9*	.	.
CCOc1ccc(Nc2ncnc3ccc([N+](=O)[O-])cc23)cc1	11.9	-14.2	51.2*	77.2*	75.1*	14.9	87.0*	.	.	Mdm2-MdmX confirm=87.0*
COc1ccc(C(=O)N/N=C\c2coc3ccc(Cl)cc3c2=O)cc1	-2.3	-10.6	11.3	30.4	43.7	29.7	.	.	.
O=C(Nc1ccc2c(c1)OCO2)c1ccc(Br)c(S(=O)(=O)N2CCCC2)c1	-54.9	0.7	9.1	38.0	0.4	-87.5	.	.	.
O=C(Nc1ccc(F)cc1F)c1cc(-c2ccc3c(c2)OCO3)on1	-106.4	-1.2	-62.4	-37.1	-3.9	-44.4	.	.	.
Cc1c(O)ccc2c(-c3ccccc3)cc(=O)oc12	14.6	20.0	45.4	43.6	75.2*	6.2	95.1*	.	.
O=C(CCCCCn1c(=S)[nH]c2ccc(Br)cc2c1=O)NCC1CCCO1 (configuration not stated)	18.5	6.1	6.1	6.2	-7.6	17.6	.	.	.
COc1cc(/C=C/C(=O)N2C(=O)c3cccc(N)c3C2=O)cc(OC)c1OC	64.7*	-5.2	-36.9	91.9*	64.2*	10.1	-5.4	.	.
CC(=O)c1ccccc1C(=O)N1CCC(CCC(=O)NCc2ccc(F)cc2)CC1	4.9	10.0	-0.1	0.9	-17.1	-3.7	.	.	.
O=S(=O)(Cc1ccccc1)C(CCCc1ccccc1)S(=O)(=O)Cc1ccccc1	11.4	-7.4	3.9	-1.9	12.3	1.0	.	.	.
COc1ccc(CNC(=O)c2nc(S(=O)(=O)Cc3ccccc3)ncc2Cl)cc1	104.2*	-20.5	59.2*	72.8*	89.5*	90.7*	70.8*	63.0*	35.5
CC(=O)Oc1ccc(N(C(C)=O)S(=O)(=O)c2ccc3ccccc3c2)cc1	-5.1	2.8	11.4	5.3	-9.0	0.2	.	.	.
COc1cc(-c2ccc3oc(-c4cccc(C)c4)c(C#CC4(O)CCCCC4)c3c2)cc(OC)c1OC	24.1	6.0	2.9	0.6	19.4	8.3	.	.	.
Nc1ncc([N+](=O)[O-])c(N2CCCCCC2)n1	13.7	2.3	32.7	74.8*	67.1*	7.7	91.3*	.	.	Mdm2-MdmX confirm=84.2*
C/C(=N/NC(=O)C1CCCN1C(=O)c1ccc([N+](=O)[O-])cc1)c1ccc(Br)cc1 (configuration not stated)	0.1	8.0	-1.3	-5.7	-2.2	9.6	.	.	.
CN(C)CCCN(C(=O)CCOc1ccccc1)c1nc2ccc(F)cc2s1	71.8*	-35.1	33.5	60.8*	91.2*	6.5	69.4*	.	.
Cc1cn(-c2cc(C(=O)Nc3ccc(C)c(NC(=O)C(=O)c4c[nH]c5ccccc45)c3)cc(C(F)(F)F)c2)cn1	28.7	-0.4	12.7	52.1*!	50.2*!	24.2	21.2	.	.
Cc1c(Cl)cccc1NC(=S)Nc1ccc2[nH]c(=O)[nH]c2c1	10.6	-5.2	-8.7	8.5	8.6	6.9	.	.	.
Cc1ccc(C)c(NC(=O)CCN2C(=O)[C@@H]3Cc4ccccc4CN3C2=O)c1	-3.4	-9.7	-18.7	-8.1	2.1	-2.3	.	.	.
CC(=O)N1CCN(c2ccc(NC(=O)c3ccc([N+](=O)[O-])o3)cc2Cl)CC1	100.7*	-26.6	7.9	29.3	62.3*	88.2*	8.2	52.1*	82.8*
O=C(Nc1ccc(Cc2ccncc2)cc1)c1cccc([N+](=O)[O-])c1	-78.0	-4.2	-4.3	-3.5	-10.7	-94.3	.	.	.
Nc1ncnc2c1ncn2[C@@H]1O[C@H](CNC(=O)[C@@H](N)Cc2ccc(C(F)(F)F)cc2)[C@@H](O)[C@H]1O	-5.0	-3.4	1.7	-42.2	10.9	7.6	.	.	.
SMILES	Peg3 prom inh	KKLEB tox	TROY NFkB inh	TWEAK-Fn14 inh	CF NFkB inh	HIF-2a inh	CF NFkB inh conf	HIF-2a conf	HIF-1a counter	others
COc1cc(NC(=O)c2ccccc2Cl)ccc1NC(=O)c1cccs1	-274.2	3.6	-54.9	-8.0	-12.1	-269.0	.	.	.
NC(=O)CC(NC(=O)Cc1ccc(Cl)cc1)c1ccc(NCCN2CCOCC2)c([N+](=O)[O-])c1 (configuration not stated)	32.3	-5.3	5.5	-0.8	-1.5	3.2	.	.	.
O=C(NCc1ccccc1)c1nc(S(=O)(=O)Cc2ccccc2)ncc1Cl	104.7*	-29.8	69.5*	81.5*	87.4*	84.7*	65.9*	90.5*	70.1*
CCN1C(=C(C#N)C#N)C=Cc2cc(C)ccc21	-8.2	11.0	-32.6	-22.4	-38.7	16.8	.	.	.
Cc1cccc(NC(=O)c2ccc([N+](=O)[O-])o2)n1	13.6	-24.8	7.3	10.9	61.2*	-2.8	7.8	.	.
Cc1cc(C(=O)Nc2ccncc2)c2ccccc2n1	15.8	0.1	8.3	-5.7	9.5	-4.5	.	.	.
Cc1ccccc1NC(=O)COC(=O)c1ccc(S(C)(=O)=O)c([N+](=O)[O-])c1	89.2*	-20.0	1.1	33.2	52.6*	92.6*	26.9	14.9	-0.4
O=C(NNC(=O)c1ccccc1Cl)c1cc2cc(OC(F)(F)F)ccc2[nH]1	10.5	10.1	-6.7	1.4	-20.8	15.8	.	.	.
Cc1cc(C)c(C#N)c(SCc2nnc(-c3ccccc3[N+](=O)[O-])o2)n1	-269.4	-1.4	44.8	-11.7	0.3	-214.5	.	.	.

From PubChem
